S2 tox = viability counter-screen for ATXN expression inhibitors; S2 cells (HEK-293 line with an ATXN2-luciferase reporter) viability, CellTiter-Fluor protease fluorescence, 24 h; AID 651635; Potency, µM (highest dose often 56.7 µM), usual class: cytotoxic; actives 0.49% (n = 400,000); further: nearly all actives have a fitted effect of over 40% in size
HT1080NT lethal = kills 2HG-producing HT-1080-NT fibrosarcoma cells. HT-1080-NT fibrosarcoma viability, CellTiter-Glo ATP luminescence, 48 h. Potency, µM (highest dose often 46.1 µM), inactives show top-dose activity, negative = less viability, actives largely listed as cytotoxic. actives 1.6% (n = 360,000);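 further: NT is the 2HG producing partner of a matched IDH1 knockdown line; 0% = DMSO-treated cells and -100% = media-only wells without cells; nearly all actives have a fitted effect of over 55% in size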
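Toxicity toward the 2HG-producing NT line was scored as %Activity, normalised to DMSO and no-cell wells, from CellTiter-Glo luminescence after 48 hours' treatment.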
ATXN2 expr inh = inhibitors of ATXN2 expression | HEK-293 ATXN2-luciferase reporter, luminescence, 24 h | Potency, µM (top dose mostly 57 µM), inactives show at the highest dose activity change, negative = inhibition, hits mostly inhibitors | actives 0.72% (n = 360,000); further: on the % scale 0 is the no-effect control and ±100 the full control effect; nearly all actives have a fitted effect of over 55% in size
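qHTS (up to 57 uM final) was run with 24 h compound exposure of reporter cells at 37 °C. Each well was multiplexed: SteadyGlo luminescence measured ATXN2-luciferase expression after a fluorogenic Gly-Phe-AFC viability readout (25 uM final).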
KB-3-1 cytotox = kills parental KB-3-1 adenocarcinoma cells; actives 1.4% (n = 400,000); KB-3-1 viability, CellTiter-Glo ATP luminescence, 72 h; Potency, µM (doses to about 46.1 µM), hits mostly cytotoxic; further: on the % scale 0 is the no-effect control and ±100 the full control effect; nearly all actives have a fitted effect of over 60% in size
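Screening of KB-3-1 cells (DMEM, 10% FBS, phenol-red free) ran from lowest to highest compound concentration; after 72 h at 37 °C viability was read luminescently and curves fitted.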
HT1080 IDH1KD tx = HT-1080 IDH1 knockdown cell toxicity (counter line) | Potency, µM (top dose mostly 46.1 µM), without a hit: top-dose activity, negative = toxicity, usual class: cytotoxic | actives 2% (n = 360,000) | HT-1080 IDH1 knockdown viability, ATP luminescence, 48 h | AID 686971;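 further: 0% = DMSO wells and -100% = cell-free medium wells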
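Cytotoxicity counter-line: IDH1KD HT-1080, 48 h, CellTiter-Glo. Curves classed by r2, magnitude and activity.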
KB-V1 MDR tox = kills drug-selected multidrug resistant KB-V1 cells. KB-V1 MDR cells viability, CellTiter-Glo, 72 h. Potency, µM (highest dose often 46.1 µM), actives largely listed as cytotoxic. actives 3.4% (n = 400,000). AID 1347076; further: on the % scale 0 is the no-effect control and ±100 the full control effect; nearly all actives have a fitted effect of over 60% in size
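Cytotoxicity via CellTiter-Glo luminescence after 72 h compound exposure at 37 degrees C. Cells: drug-selected KB-V1 line, DMEM phenol-red free plus 10% FBS. Compounds tested at multiple concentrations; normalized data fitted to concentration-effect curves.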
* = called active by the depositor; [ ] = dose if it differs, or a comment. Shown are actives, neighbours in structure and some others; about 6.2% of the full set was active somewhere. The call rests on the fitted dose curve; in most records, active means well fitted curve in the direction sought with a large enough effect; inconclusive means small, poorly fitted or top-dose-only effect, or another doubt; inactive means no such curve, though single readings can be large; an effect the other way counts as inactive or inconclusive. Potency means the concentration at half of the fitted maximal effect.

Cc1cnc(-n2ncc(C(=O)NCCN3CCOCC3)c2-c2cccs2)nc1-c1ccc(F)cc1 was read as S2 tox inactive.
CCOC(=O)c1c(C)[nH]c(C)c1S(=O)(=O)N1CCC(C(=O)NCc2cccc(OC)c2)CC1 was read as S2 tox inactive, ATXN2 expr inh 10.0%, KB-3-1 cytotox inactive and KB-V1 MDR tox inactive.
For COc1cc(C(=O)NCc2ccccc2)ccc1OC(F)F the results were S2 tox inactive, HT1080NT lethal -4.5%, ATXN2 expr inh 0.6%, KB-3-1 cytotox inactive, HT1080 IDH1KD tx -8.6% and KB-V1 MDR tox inactive.
`COc1ccccc1CNC(=O)Nc1nc(C(N)CCc2ccccc2)cs1` (centres undefined) gave HT1080NT lethal inconclusive, ATXN2 expr inh inconclusive, KB-3-1 cytotox inconclusive, HT1080 IDH1KD tx 18.4µM* and KB-V1 MDR tox inactive.
COc1ccc(F)cc1S(=O)(=O)n1cnc2ccccc21 was read as S2 tox inactive, HT1080NT lethal -6.9%, ATXN2 expr inh 0.6%, KB-3-1 cytotox inactive, HT1080 IDH1KD tx -7.1% and KB-V1 MDR tox inactive.
Screening CC(NC(=O)c1ccc(Br)cc1)c1ccccc1 (centres undefined) returned S2 tox inactive, HT1080NT lethal 14.1%, ATXN2 expr inh -5.4%, KB-3-1 cytotox inactive, HT1080 IDH1KD tx 23.1% and KB-V1 MDR tox inactive.
For CCCOc1ccc(C(=O)NC(=S)Nc2nc(C)c(C(=O)N(C)C)s2)cc1 the results were S2 tox inactive, HT1080NT lethal inconclusive, ATXN2 expr inh 7.6%, KB-3-1 cytotox inactive, HT1080 IDH1KD tx -19.5% and KB-V1 MDR tox 20.6µM*.
Screening COCC1CCN(C(=O)c2cc(COc3ccc(-n4cncn4)cc3)on2)CC1 returned S2 tox inactive, HT1080NT lethal -10.4%, ATXN2 expr inh -2.7%, KB-3-1 cytotox inactive, HT1080 IDH1KD tx 1.7% and KB-V1 MDR tox inactive.
O=C(/C=C/c1ccc(NC(=O)c2ccccc2-c2ccccc2C(=O)O)cc1)c1ccccc1 was read as S2 tox inactive, HT1080NT lethal inconclusive, KB-3-1 cytotox inactive, HT1080 IDH1KD tx inconclusive and KB-V1 MDR tox inactive.
`CCC(=O)NC(c1ccc(Cl)cc1Cl)c1ccc2cccnc2c1O` (centres undefined) gave S2 tox inactive, HT1080NT lethal 14.6µM*, ATXN2 expr inh 5.62µM*, KB-3-1 cytotox inconclusive, HT1080 IDH1KD tx inconclusive and KB-V1 MDR tox inactive.
`Cn1c(SCCOc2ccccc2Cl)nnc1-c1cccs1` gave S2 tox inactive, HT1080NT lethal -25.8%, ATXN2 expr inh 17.2%, KB-3-1 cytotox inactive, HT1080 IDH1KD tx -13.1% and KB-V1 MDR tox 18.4µM*.
For O=C1CCN(Cc2cccc(C(F)(F)F)c2)CCN1Cc1ccccn1 the results were S2 tox inactive.
`COc1ccc(NC(=O)c2cc(-c3ccc(C)o3)nc3ccccc23)cc1OC` gave S2 tox inactive, HT1080NT lethal inconclusive, ATXN2 expr inh 39.7%, KB-3-1 cytotox inconclusive, HT1080 IDH1KD tx inconclusive and KB-V1 MDR tox 16.4µM*.
Screening CN(C)c1ccc(C2Nc3ccc4ccccc4c3C3=C2C(=O)CC(C)(C)C3)cc1Br (centres undefined) returned ATXN2 expr inh -13.3%.
For COc1ccc(Nc2cc(C)nc3nc(C)nn23)c(OC)c1 the results were S2 tox inactive, HT1080NT lethal 1.7%, ATXN2 expr inh -6.5%, KB-3-1 cytotox inactive, HT1080 IDH1KD tx 0.7% and KB-V1 MDR tox inactive.
For COc1ccc(N2CCN(S(=O)(=O)c3ccc4c(c3)CCCN4C(C)=O)CC2)cc1 the results were S2 tox inactive, ATXN2 expr inh 3.5%, KB-3-1 cytotox inactive and KB-V1 MDR tox inactive.
`COC(=O)c1c(NC(=O)c2ccc(C)c(S(=O)(=O)Nc3ccccc3C)c2)sc2c1CCCC2` gave S2 tox inactive, HT1080NT lethal 6.1%, ATXN2 expr inh -1.0%, KB-3-1 cytotox inactive, HT1080 IDH1KD tx 9.6% and KB-V1 MDR tox 23.1µM*.
Screening CC(=O)Nc1cc(C(=O)Nc2ccc3c(c2)N(C)C(=O)c2ccccc2S3)ccc1C returned S2 tox inconclusive, ATXN2 expr inh 3.3%, KB-3-1 cytotox 4.11µM* and KB-V1 MDR tox inconclusive.
For COc1ccc(-c2ccc(-c3nnn(CC(=O)N4CCOCC4)n3)cc2)cc1 the results were S2 tox inactive, HT1080NT lethal -4.8%, ATXN2 expr inh 5.7%, KB-3-1 cytotox inactive, HT1080 IDH1KD tx -2.2% and KB-V1 MDR tox inconclusive.
COc1ccc(NC(=O)/C(C#N)=C/C=C/c2ccco2)cc1 was read as S2 tox inconclusive, HT1080NT lethal inconclusive, ATXN2 expr inh -24.7%, KB-3-1 cytotox 7.31µM*, HT1080 IDH1KD tx inconclusive and KB-V1 MDR tox 13µM*.
Screening CCC(SC1=Nc2ccccc2C2=NC(CC(C)C)C(=O)N12)C(=O)Nc1ccc2c(c1)OCO2 (centres undefined) returned S2 tox inactive, HT1080NT lethal -9.3%, ATXN2 expr inh -11.4%, KB-3-1 cytotox inconclusive, HT1080 IDH1KD tx -22.8% and KB-V1 MDR tox 14.6µM*.
Screening COc1ccc(-c2c(C)nn3c(N4CCCCCC4)cc(C)nc23)cc1OC returned S2 tox inconclusive, HT1080NT lethal inconclusive, ATXN2 expr inh inconclusive, KB-3-1 cytotox 18.4µM*, HT1080 IDH1KD tx inconclusive and KB-V1 MDR tox inconclusive.
CC(C)CN1C(=O)c2ccc(NC(=O)c3cccs3)cc2C1=O was read as S2 tox inactive, HT1080NT lethal 2.8%, ATXN2 expr inh 23.9%, KB-3-1 cytotox inactive, HT1080 IDH1KD tx inconclusive and KB-V1 MDR tox 13µM*.
For CCc1ccc2c(c1)NC(c1ccc(C)cc1)=NC(c1cccs1)=N2 the results were S2 tox inactive, ATXN2 expr inh 0.0%, KB-3-1 cytotox inactive and KB-V1 MDR tox inactive.
Screening Cc1cc(C(=O)N2CCN(c3ccc(C(F)(F)F)cn3)CC2)c(C)o1 returned S2 tox inactive, HT1080NT lethal inconclusive, KB-3-1 cytotox inactive, HT1080 IDH1KD tx -5.2% and KB-V1 MDR tox inconclusive.
Screening O=C(/C=C\c1cn(-c2ccccc2)nc1-c1ccccc1)Nc1nccs1 returned S2 tox inconclusive, HT1080NT lethal 14.6µM*, ATXN2 expr inh -11.8%, KB-3-1 cytotox inconclusive, HT1080 IDH1KD tx 20.6µM* and KB-V1 MDR tox inconclusive.

Source: PubChem BioAssay
